In PubChem BioAssay (Tox21) one finds Potency and outcome data, which are given here for 23 molecules.

Records with an inconclusive call do not appear. Active and inactive are the calls of the source. Unless noted, calls come from the whole dose curve; as a rule, active = well fitted curve in the direction sought with a large enough effect in the repeat runs; inconclusive = weak or mixed curves; inactive = no such curve, though single readings can be large; an effect the other way counts as inactive or inconclusive.

The nature of assay [1]: qHTS assay to identify small molecule antagonists of the thyroid receptor (TR) signaling pathway - cell viability counter screen (AID 743064). Note: nearly all actives have a fitted effect of over 50% in size. To be noted: GH3.TRE-Luc viability, CellTiter-Fluor, 24 h; series mostly up to 70.3 µM. In short, it runs like this: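 In rat pituitary GH3.TRE-Luc reporter cells co-exposed to compound and 1 nM T3 for 23.5 h, cytotoxicity was assessed with CellTiter-Fluor in the same wells, read by fluorescence.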
A general note: Quantitative high-throughput screening tests each substance at several concentrations.

Assay [2] in a line: qHTS assay to identify small molecule antagonists of the thyroid receptor (TR) signaling pathway (AID 743065). Note: nearly all actives have a fitted effect of over 55% in size. Conditions: GH3.TRE-Luc, T3-stimulated luciferase inhibition, 23.5 h; series mostly up to 70.3 µM. An outline of the steps: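 GH3.TRE-Luc rat pituitary cells carrying two TR response elements driving luciferase were plated for 4 h, given compound plus 1 nM T3 (final), and incubated 23.5 h at 37 C. ONE-Glo luminescence measured reporter inhibition; CellTiter-Fluor fluorescence tracked cytotoxicity.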

Assay [3] has as its system thyroid hormone receptor (rat, GH3 cells). Briefly: qHTS assay to identify small molecule agonists of the thyroid receptor (TR) signaling pathway (AID 743066; calls by dose curve). Conditions: GH3.TRE-Luc cells, TR agonist luciferase, 24 h; series mostly up to 83.9 µM.
In assay [4] the target is Estrogen receptor (Homo sapiens) (UniProt P03372). Briefly: qHTS assay to identify small molecule antagonists of the estrogen receptor alpha (ER-alpha) signaling pathway (AID 743069; active = well fitted curve in the direction sought with a large enough effect in the signal ratio in the repeat runs, not every such curve was filed as active; the % refers to the signal ratio). To be noted: HEK293 ER-alpha-UAS-bla, beta-lactamase ratio, antagonist mode; series mostly up to 69.4 µM. In short, it runs like this: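 HEK293 cells stably carrying an ER-alpha-UAS-bla beta-lactamase reporter were pre-cultured overnight in 2% charcoal-stripped FBS medium. Test compounds in DMSO were added together with 17beta-estradiol for 18 hr at 37C. Read-out was fluorescence after 2 hr with LiveBLAzer B/G FRET substrate at room temperature.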

Assay [5] in a line: qHTS assay to identify small molecule antagonists of the estrogen receptor alpha (ER-alpha) signaling pathway - cell viability counter screen (AID 743074; calls by dose curve; note: nearly all actives have a fitted effect of over 45% in size). To be noted: ERalpha-bla HEK293 viability, CellTiter-Glo luminescence, 18 h; series mostly up to 69.4 µM.
The target in assay [6] is Estrogen receptor (Homo sapiens) (UniProt P03372). Briefly: qHTS assay to identify small molecule agonists of the estrogen receptor alpha (ER-alpha) signaling pathway (AID 743075; calls by dose curve). To be noted: HEK293 ER-alpha-UAS-bla, beta-lactamase FRET ratio, 18 h; series mostly up to 70.1 µM.
For assay [7] the target is unchanged. In words: qHTS assay to identify small molecule agonists of the estrogen receptor alpha (ER-alpha) signaling pathway using the BG1 cell line (AID 743079). Note: nearly all actives have a fitted effect of over 20% in size. Note: potency is the fitted concentration of half-maximal effect. To be noted: BG1Luc4E2 cells, ERE-luciferase agonist, 22 h; series mostly up to 70.3 µM.
Assay [8] in a line: qHTS assay to identify small molecule antagonists of the estrogen receptor alpha (ER-alpha) signaling pathway using the BG1 cell line (AID 743080; calls by dose curve;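 note: BG1 cells stimulated with 17beta-estradiol alongside compound; nearly all actives have a fitted effect of over 25% in size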). Conditions: BG1Luc4E2 ERE-luciferase antagonist mode, luminescence; series mostly up to 70.3 µM. In short, it runs like this:
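BG1Luc4E2, endogenous ER-alpha, 4xERE-luc; 5 d charcoal-stripped FBS, phenol red free; 24 h plating; cpd + 17beta-estradiol 21.5 h, 37 C/5% CO2; CellTiter-Fluor viability 30 min, then ONE-Glo luciferase 30 min RT.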

A short description of assay [9]: qHTS assay to identify small molecule antagonists of the estrogen receptor alpha (ER-alpha) signaling pathway using the BG1 cell line - cell viability counter screen (AID 743081).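 Note: compound given together with 17beta-estradiol as the ER stimulus; nearly all actives have a fitted effect of over 45% in size.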 Conditions: BG1Luc4E2 viability, CellTiter-Fluor, 22 h; series mostly up to 70.3 µM.
A further assay addresses Aromatase (Homo sapiens) (UniProt P11511). In words: qHTS assay to identify aromatase inhibitors (AID 743083). Note: nearly all actives have a fitted effect of over 55% in size. To be noted: MCF-7 aro ERE, testosterone-driven ERE luciferase, 24 h; series mostly up to 70.3 µM.

Sequence of Aromatase (Homo sapiens) (P11511 whole entry, looked up): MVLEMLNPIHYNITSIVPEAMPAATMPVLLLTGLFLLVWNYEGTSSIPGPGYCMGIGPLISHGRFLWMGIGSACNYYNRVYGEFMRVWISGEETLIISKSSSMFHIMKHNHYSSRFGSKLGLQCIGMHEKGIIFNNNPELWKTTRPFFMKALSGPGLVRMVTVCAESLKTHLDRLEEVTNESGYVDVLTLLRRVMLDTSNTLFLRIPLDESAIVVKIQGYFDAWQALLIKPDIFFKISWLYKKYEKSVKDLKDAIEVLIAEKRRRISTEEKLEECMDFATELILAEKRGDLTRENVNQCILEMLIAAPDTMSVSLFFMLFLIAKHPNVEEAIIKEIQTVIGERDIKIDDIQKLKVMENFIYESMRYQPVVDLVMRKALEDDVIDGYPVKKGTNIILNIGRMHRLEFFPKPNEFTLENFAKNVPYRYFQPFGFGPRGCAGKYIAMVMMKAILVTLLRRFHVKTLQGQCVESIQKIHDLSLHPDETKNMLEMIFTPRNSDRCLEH
Sequence of Estrogen receptor (Homo sapiens) (P03372 whole entry, looked up): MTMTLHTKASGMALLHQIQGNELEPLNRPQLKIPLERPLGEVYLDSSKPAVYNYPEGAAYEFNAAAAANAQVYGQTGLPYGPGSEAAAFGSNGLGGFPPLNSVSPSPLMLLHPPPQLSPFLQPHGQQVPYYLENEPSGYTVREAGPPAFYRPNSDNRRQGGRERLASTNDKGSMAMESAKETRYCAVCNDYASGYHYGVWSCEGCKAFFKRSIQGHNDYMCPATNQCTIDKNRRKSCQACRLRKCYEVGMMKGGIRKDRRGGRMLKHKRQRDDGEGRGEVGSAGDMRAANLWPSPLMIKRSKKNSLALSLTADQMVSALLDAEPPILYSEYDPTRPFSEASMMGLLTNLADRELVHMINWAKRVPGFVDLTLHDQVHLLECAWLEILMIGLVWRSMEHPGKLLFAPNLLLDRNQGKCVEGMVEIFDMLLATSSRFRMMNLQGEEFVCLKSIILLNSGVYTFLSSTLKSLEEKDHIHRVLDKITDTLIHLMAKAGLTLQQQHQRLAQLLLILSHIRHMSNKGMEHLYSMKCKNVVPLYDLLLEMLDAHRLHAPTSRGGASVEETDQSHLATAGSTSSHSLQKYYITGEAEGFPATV

Turning to `Oc1ccccc1F`, the Potency result in [1], in [2], in assay [4], in [5], in assay [7] and in assay [9] was “inactive” throughout. Also, the Potency result with Aromatase (Homo sapiens) is “inactive”. For the same molecule, the molecule was called inactive in [3], in assay [6] and in assay [8].
Turning to `CCCCCCCCOC(=O)CCCCCCCCC(=O)OCCCCCCCC`, the Potency entry in assay [1], in assay [2], in [4], in assay [5], in assay [7] and in [9] was “inactive” each time. Moreover, in the assay with Aromatase (Homo sapiens), the Potency result is “inactive”. Moreover, the outcome in assay [3], in [6] and in assay [8] was inactive.
`CC(C)(CO)[C@@H](O)C(=O)NCCC(=O)O`: the Potency entry in assay [1], in assay [2], in [4], in assay [5], in [7] and in assay [9] was “inactive” throughout. For the same molecule, in the assay with Aromatase (Homo sapiens), the Potency result is “inactive”. The molecule was called inactive in assay [3], in assay [6] and in [8].
For `CC(C)c1ccccc1`, the Potency result in assay [1], in [2], in [4], in assay [5], in assay [7] and in assay [9] was “inactive” each time. The outcome in [3], in assay [6] and in assay [8] was inactive.
Take `CCCCCCCCCC/C=C/C#N`: the Potency result in assay [1], in assay [2], in assay [4], in assay [5], in [7] and in assay [9] was “inactive” each time. For the same molecule, the Potency entry with Aromatase (Homo sapiens) is “inactive”. For the same molecule, the molecule was called inactive in [3], in assay [6] and in [8].
With `CCN(CC)CC1CCCCN1CC(=O)N1c2ccccc2C(=O)Nc2cccnc21` (stereo not given), the Potency entry in assay [1], in [2], in assay [4], in assay [5], in [7] and in [9] was “inactive” in each case. Besides, in the assay with Aromatase (Homo sapiens), the Potency entry is “inactive”. The outcome in assay [3], in assay [6] and in assay [8] was inactive.
For the molecule `CCOc1ccc(OCC)c(Cl)c1`, the Potency result in [1], in assay [2], in assay [4], in assay [5], in assay [7] and in [9] was “inactive” throughout. Further, the Potency entry with Aromatase (Homo sapiens) was “inactive”. For the same molecule, the call in assay [3], in assay [6] and in assay [8] was inactive.
With `Cc1cccc(C)c1NC(=O)CN1CCCCCC1`, the Potency entry in assay [1], in assay [2], in assay [4], in assay [5], in assay [7] and in assay [9] was “inactive” in each case. In addition, the Potency entry with Aromatase (Homo sapiens) is “inactive”. Further, the call in assay [3], in assay [6] and in [8] was inactive.
As for `CCCNC(C)C(=O)Nc1c(C)csc1C(=O)OC` (stereo not given), the Potency entry in assay [1], in [2], in assay [4], in assay [5], in assay [7] and in assay [9] was “inactive” each time. Moreover, in the assay with Aromatase (Homo sapiens), the Potency entry was “inactive”. Besides, the molecule was classed as inactive in assay [3], in [6] and in assay [8].
In the case of `CCOc1ccc(NS(=O)(=O)c2ccc(N)cc2)nn1`, the Potency entry in assay [1] and in assay [2] was “inactive” each time. Also, the call in assay [3] was inactive.
For the molecule `CCOC(=O)NCCC[Si](OCC)(OCC)OCC`, the Potency result in assay [1], in assay [2], in assay [4], in assay [5], in [7] and in [9] was “inactive” in each case. Also, the Potency entry with Aromatase (Homo sapiens) is “inactive”. Also, the molecule was classed as inactive in [3], in assay [6] and in assay [8].
Turning to `C=CCCCCCCCCO`, the Potency result in assay [1], in [2], in [4], in assay [5], in assay [7] and in assay [9] was “inactive” throughout. Moreover, the Potency entry in the assay with Aromatase (Homo sapiens) is “inactive”. For the same molecule, the molecule was classed as inactive in assay [3], in [6] and in assay [8].
For `NS(=O)(=O)c1cc(-c2nn[nH]n2)c(NCc2cccs2)cc1Cl`, the Potency result in assay [1], in [2], in [4], in assay [5], in assay [7] and in assay [9] was “inactive” throughout. The Potency entry with Aromatase (Homo sapiens) is “inactive”. Moreover, the call in [3], in assay [6] and in assay [8] was inactive.
`OCC(CBr)(CBr)CBr`: the Potency entry in assay [1], in [2], in [4], in assay [5], in [7] and in assay [9] was “inactive” throughout. Further, the call in assay [3], in [6] and in [8] was inactive.
With `OC[C@H]1O[C@@H](O[C@H]2[C@H](O)[C@@H](O)[C@H](O)O[C@@H]2CO)[C@H](O)[C@@H](O)[C@H]1O`, the Potency result in assay [1], in assay [2], in [4], in [5], in assay [7] and in [9] was “inactive” throughout. Also, the Potency entry in the assay with Aromatase (Homo sapiens) is “inactive”. The call in [3], in assay [6] and in assay [8] was inactive.
Turning to `Cc1ccsc1C(=CCCN1CCC[C@@H](C(=O)O)C1)c1sccc1C`, the Potency result (in assay [1]; in assay [2]; in [4]; in assay [5]; in assay [9]; in the assay with Aromatase (Homo sapiens)) was “inactive” in each case. The result in [3], in assay [6] and in assay [8] was inactive. Besides, the Potency in assay [7] is 21.1 µM (active).
Turning to `CC(C)(C)C1CCCCC1=O` (stereo not given), the Potency entry in assay [1], in assay [2], in assay [4], in assay [5], in [7] and in assay [9] was “inactive” throughout. Besides, the Potency result with Aromatase (Homo sapiens) is “inactive”. The molecule was called inactive in assay [3], in assay [6] and in assay [8].
With `CC(C)O`, the Potency entry in assay [1], in assay [2], in [4], in assay [5], in [7] and in assay [9] was “inactive” throughout. For the same molecule, the Potency result with Aromatase (Homo sapiens) is “inactive”. For the same molecule, the molecule was classed as inactive in [3], in assay [6] and in assay [8].
`C=CCc1cc(OC)c(O)c(C(=O)NCCO)c1`: the Potency result in assay [1], in [2], in assay [4], in [5], in assay [7] and in [9] was “inactive” throughout. For the same molecule, the Potency result with Aromatase (Homo sapiens) was “inactive”. The result in assay [3], in assay [6] and in [8] was inactive.
Regarding `Cc1c[nH]c(=S)[nH]c1=O`, the Potency entry in assay [1], in assay [2], in [4], in assay [5], in assay [7] and in [9] was “inactive” throughout. The molecule was called inactive in [3], in assay [6] and in assay [8].
For `CCCCCCCOC(=O)CCC`, the Potency entry in assay [1], in assay [2], in [4], in assay [5], in assay [7] and in [9] was “inactive” throughout. In addition, the Potency entry with Aromatase (Homo sapiens) was “inactive”. Also, the molecule was called inactive in [3], in [6] and in assay [8].
For `CC1=CC(=O)CC(C)(C)C1=O`, the Potency result in assay [1], in assay [2], in assay [4], in [5], in assay [7] and in assay [9] was “inactive” throughout. The Potency result in the assay with Aromatase (Homo sapiens) is “inactive”. Moreover, the result in assay [3], in assay [6] and in [8] was inactive.
With `CCC(=O)Nc1ccc(O)cc1`, the Potency entry in assay [1], in assay [2], in assay [4], in assay [5], in [7] and in assay [9] was “inactive” in each case. For the same molecule, in the assay with Aromatase (Homo sapiens), the Potency entry is “inactive”. The result in [3], in assay [6] and in assay [8] was inactive.
